Source: PubChem (National Center for Advancing Translational Sciences (NCATS))
Hits are enriched below; roughly 10% of the tested compounds scored in any of these assays.
JMJD2A Tudor: blocks the human JMJD2A Tudor domain | 390,000 compounds, 4.4% hits | Potency, µM (series often up to 114 µM), for inactives: at the highest dose activity change, negative = inhibition, hits mostly inhibitors | AlphaScreen JMJD2A-Tudor / H3K4me3 peptide binding | AID 504339 | O75164; note: potency is the fitted concentration of half-maximal effect; % is set by controls: 0 for no effect and ±100 for the full control effect; nearly all actives have a fitted effect of over 50% in size
Six1-Eya2 blk: blocks human Six1 binding to Eya2 | AlphaScreen GST-Six1/His-Eya2 binding, biochemical; active compounds read low | activity change, % (concentration not given with the values) | 360,000 compounds, 0.56% hits | AID 651725; in the data active = activity change below about -65%; inconclusive = mostly about -30% to -63%; note: % is set by controls: 0 for no effect and ±100 for the full control effect
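Compounds are tested against tagged Six1 and Eya2 proteins bridged by glutathione donor and nickel acceptor beads; after a one-hour incubation at 37 °C without light, AlphaScreen emission is recorded.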
CtBP-E1A inh: CtBP/E1A binding inhibition | AlphaScreen GST-E1A/His-CtBP binding, 1536-well; active compounds read low | activity change, % (test concentration not listed) | 340,000 compounds, 0.49% hits | AID 651724; in the data active = activity change below about -65%; inconclusive = mostly about -30% to -63%; note: % is set by controls: 0 for no effect and ±100 for the full control effect
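Steps: dispense buffer (Tris pH 8.0, NaCl 300 mM, TCEP 1 mM, BSA, Tween 20); add 5X protein mix (GST-E1A, His-CtBP, 125 nM each); pin 23 nL compound; 2 h at 37 °C, dark; add 5X beads (50 ug/mL); 1 h; read.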
BAZ2B block: blocks human BAZ2B; Q9UIF8; AlphaScreen BAZ2B-H3K14Ac peptide displacement; Potency, µM (highest dose often 114 µM), without a hit: top-dose activity change, negative = inhibition, actives largely listed as inhibitors; 360,000 compounds, 4.4% hits; note: potency is the fitted concentration of half-maximal effect; % is set by controls: 0 for no effect and ±100 for the full control effect; nearly all actives have a fitted effect of over 60% in size
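AlphaScreen displacement of biotin-H3(5-23)K14Ac peptide (50 nM final) from BAZ2B (50 nM final) in PBS pH 7.4, 0.01% Tween-20; complex preformed 30 min RT, then compounds (top 110 uM) 30 min RT, beads 20 min dark.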
HP1b binding inh: inhibitors of HP1-beta chromodomain binding to methylated histone tails | 390,000 compounds, 0.56% hits | P83916 | AlphaScreen HP1-beta / biotin-H3K9me3 peptide binding | Potency, µM (titrated, usually from 114 µM), for the others: at the top dose activity change, negative = inhibition, hits mostly inhibitors; note: potency is the fitted concentration of half-maximal effect; nearly all actives have a fitted effect of over 70% in size
Target sequence (P83916 whole entry, looked up): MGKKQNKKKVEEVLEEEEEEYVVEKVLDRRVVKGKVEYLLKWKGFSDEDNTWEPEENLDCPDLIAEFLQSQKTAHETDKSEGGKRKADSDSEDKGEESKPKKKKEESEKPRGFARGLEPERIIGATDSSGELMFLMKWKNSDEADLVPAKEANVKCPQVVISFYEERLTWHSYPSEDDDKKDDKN
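HP1-beta protein (50 nM final) preincubated 30 min at room temperature with biotinylated H3(1-18)K9me3 peptide (50 nM) in PBS pH 7.4, 0.01% Tween-20, then compound added for 30 min. AlphaScreen streptavidin donor/nickel chelate acceptor beads (10 ug/mL final), 30 min dark, luminescence read.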
G9a inh: G9a (human) methyltransferase inhibition. AID 504332. G9a H3K9 monomethylation, AlphaScreen, 2 h. 350,000 compounds, 8.8% hits. Q96KQ7. Potency, µM (titrated, usually from 102 µM), inactives show at the top dose activity, negative = inhibition, most hits filed as inhibitors; note: potency is the fitted concentration of half-maximal effect; % is set by controls: 0 for no effect and ±100 for the full control effect; nearly all actives have a fitted effect of over 75% in size
Target sequence (Q96KQ7 913-1193 limits assumed): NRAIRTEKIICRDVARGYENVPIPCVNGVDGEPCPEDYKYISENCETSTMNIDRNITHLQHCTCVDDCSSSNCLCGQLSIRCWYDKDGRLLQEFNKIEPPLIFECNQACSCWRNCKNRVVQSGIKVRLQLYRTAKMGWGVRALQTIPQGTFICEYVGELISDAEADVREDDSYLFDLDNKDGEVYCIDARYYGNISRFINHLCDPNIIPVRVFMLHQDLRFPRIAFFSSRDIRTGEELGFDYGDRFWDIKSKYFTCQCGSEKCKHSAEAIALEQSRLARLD
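Signal arises when biotinylated H3K9 peptide, once monomethylated, bridges streptavidin donor and antibody-captured acceptor beads. Enzyme at 20 nM was preincubated 15 min with test compounds; peptide 500 nM and SAM 20 uM then reacted for 2 h.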
Active calls of the source: *; ? = inconclusive; nt = no result shown; [ ] = another dose, or the depositor's remark. Unless noted, calls come from the whole dose curve; as a rule, active = well fitted inhibition curve with a large enough effect; inconclusive = small, poorly fitted or top-dose-only effect; inactive = no such curve, though single readings can be large or run the other way.

SMILES	JMJD2A Tudor	Six1-Eya2 blk	CtBP-E1A inh	BAZ2B block	HP1b binding inh	G9a inh
CC(C)(C)N1CSC(=S)N(Cc2ccccc2)C1	-2%	2	0	-12%	19%	?
CCN(C(=O)NCc1noc2ccccc12)c1cc(C)ccc1C	-8%	nt	nt	-15%	30%	0%[59 µM]
COc1ccc(/C=C/C(=O)c2ccc(O)cc2)cc1	?	7	8	?	-4%	21%[59 µM]
Cc1nc(SCc2nc3c(O)cccc3[nH]2)c2oc3ccccc3c2n1	28µM*	nt	nt	nt	24%	nt
CC1CC=CC2C1C(=O)N(Cc1ccccc1)C2c1ccc2ccccc2c1Br (stereo unspecified)	-6%	nt	nt	nt	21%	nt
COc1ccccc1NC(=S)NC(=O)Cc1ccccc1	0%	-8	3	nt	31%	nt
O=C(Nc1cccc(-c2cn3c(n2)SCC3)c1)c1ccc2c(c1)OCO2	?	?	-6	?	-31%	45µM*
COc1ccc(N(CC(=O)Nc2ccccc2C(=O)O)S(=O)(=O)c2ccc(C)c([N+](=O)[O-])c2)cc1	-26%	0	9	?	23%	40µM*
O=C(Nc1ccccc1-c1nc2ccccc2s1)c1ccc(F)cc1	8%	nt	nt	50µM*	39%	5%[59 µM]
CN1c2ccccc2C(C)(C)C12CC(CCl)=NO2 (stereo unspecified)	-21%	2	-7	-6%	23%	-10%[2.33 µM]
C=C1c2cc(OC)ccc2NC(=O)N1CC	-13%	-1	0	3%	31%	32µM*
O=C1NCN(C2CCCCC2)CN1	-10%	3	3	nt	-26%	nt
COc1ccc(S(=O)(=O)N(CC(=O)NC(C)c2ccccc2)c2ccc(C)cc2)cc1OC (stereo unspecified)	-17%	nt	nt	-2%	20%	?
COc1cccc2oc3ccc(C#Cc4ccccn4)cc3c(=O)c12	-15%	-3	6	-8%	30%	50µM*
CN1/C(=C\C=O)C(C)(C)c2ccccc21	-21%	0	5	nt	11%	4%
Oc1ccc(N=Nc2ccccc2)cc1	?	-25	nt	?	-10%	50µM*
CCCn1nnnc1NCc1ccc(N(CC)CC)cc1	-26%	-1	nt	?	0%	16µM*
O=C(O)CCSCCCN1C(=O)c2cccc3cccc(c23)C1=O	-14%	1	nt	-15%	-6%	2%
COc1ccc(CN2CCCC(C(=O)N3CCCCC3)C2)cc1OC (stereo unspecified)	20µM*	5	nt	71µM*	9%	2.8µM*
Cc1c(Cl)cccc1NS(=O)(=O)c1ccc(NS(=O)(=O)c2ccc3c(c2)OCCO3)cc1	-11%	nt	nt	-11%	2%	?
CCn1c(N)[n+](CC(=O)Nc2ccc(SC(F)F)cc2)c2ccccc21	-31%	3	-4	2%	12%	-5%[12.7 µM]
C/C(=N\OCC(=O)OCC(=O)N(Cc1ccccc1)C(C)(C)C)c1ccc2c(c1)OCO2	-6%	2	7	-22%	39%	2%
COc1ccc(N2CCN(CC(=O)Nc3ccc(C)c(C)c3)CC2)cc1	?	-20	-26	?	-5%	?
C=CCc1ccc(OCCCN2CCCC(C)C2)c(OC)c1 (stereo unspecified)	3.5µM*	0	-6	79µM*	-25%	7.1µM*
CCCCCCCCCCCCCCCCCCNc1ccn(C2OC(COP(=O)(O)OCC3OC(n4cc(F)c(=O)[nH]c4=O)CC3O)C(O)C2O)c(=O)n1 (stereo unspecified)	56µM*	?	3	nt	-15%	nt
CCn1nccc1C(=O)Nc1ccccc1OC	-10%	-1	6	37%	33%	0%[0.501 µM]
CCOc1ccc(N2C(=O)C3C(c4ccccc4F)NN(C(=O)c4ccc(C)cc4)C3C2=O)cc1 (stereo unspecified)	-20%	7	0	-9%	24%	50µM*
COc1ccc(N2Cc3ccccc3C2=NC(=O)c2cncc(Br)c2)cc1	?	2	nt	-30%	11%	32µM*
COc1ccc2c(c1)C1CC(C)(NC(=O)C1S(=O)(=O)c1ccc(F)cc1)O2 (stereo unspecified)	?	-22	-9	-5%	?	1%
Cc1cc(C(=O)N/N=C2\CC(=O)c3ccccc32)c(C)n1-c1ccc(F)cc1	-4%[11.4 µM]	-13	-19	40µM*	28%	50µM*
